Assay results from the supplement of paper PMC8285479.
Several values for one entry are separate records, joined by “and”; a condition that tells them apart may be missing. Equal values may be shown once. Where a name gives a salt, the structure may show the parent alone. ± gives the standard deviation of the averaged measurements. The full ranking holds about 1,900 compounds; the median of “normalised cell viability (NPI; 0 = phenylarsine oxide control, 1 = DMSO control)” is about 1, and the lowest 2% start at about 0.039. The sample as a whole holds a higher share of the lowest values than the screen did.

Test system: NCI-H1944
Assay: normalised cell viability (NPI; 0 = phenylarsine oxide control, 1 = DMSO control) (fraction of DMSO control); NCI-H1944 is a non-small cell lung cancer line; higher = more viable cells (less compound toxicity)
Conditions: 6 days
[1] = glucocorticoid arm: hydrocortisone 2.75 uM co-treatment, compound 1 µM
[2] = glucocorticoid arm: hydrocortisone 2.75 uM co-treatment, compound 5 µM
[3] = glucocorticoid arm: hydrocortisone 2.75 uM pre-treated 2 days and continued, compound 1 µM
[4] = glucocorticoid arm: hydrocortisone 2.75 uM pre-treated 2 days and continued, compound 5 µM
[5] = glucocorticoid arm: vehicle, compound 1 µM
[6] = glucocorticoid arm: vehicle, compound 5 µM
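Note: CTB read-out in 384-well plates, triplicate wells, NPI normalised per plate against 1 µM phenylarsine oxide (0) and 0.1% DMSO (1) controls.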

SMILES	normalised cell viability [1]	normalised cell viability [2]	normalised cell viability [3]	normalised cell viability [4]	normalised cell viability [5]	normalised cell viability [6]
CN1CC[C@@H](c2c(O)cc(O)c3c(=O)cc(-c4ccccc4Cl)oc23)[C@@H]1CO	0.183 ± 0.011	0.031 ± 0.004	0.601 ± 0.026	0.0698 ± 0.0051	0.0431 ± 0.0039	0.00913 ± 0.002
CN1CC[C@H](c2c(O)cc(O)c3c(=O)cc(-c4ccccc4Cl)oc23)[C@H](O)C1 [Flavopiridol (Alvocidib)]	0.0613 ± 0.0073	0.0242 ± 0.0072	0.109 ± 0.015	0.0932 ± 0.025	0.0171 ± 0.0043	0.00703 ± 0.0012
COc1ccc(CCN(C)CCCC(C#N)(c2cc(OC)c(OC)c(OC)c2)C(C)C)cc1OC (racemic) [(±)-Methoxyverapamil hydrochloride]	1.007 ± 0.0058	0.998 ± 0.039	1.01 ± 0.01	1.01 ± 0.019	0.9847 ± 0.0042	0.999 ± 0.018
Cc1cnc(NC(=O)Nc2cc(Br)c(C)cc2OC[C@@H]2CNCCO2)cn1	1.03 ± 0.015	0.827 ± 0.041	1.04 ± 0.015	1.04 ± 0.011	0.776 ± 0.01	0.334 ± 0.027
CCCCCCCCCCCCCCCc1cccc(OCC)c1C(=O)Nc1ccc(Cl)c(C(F)(F)F)c1	1.01 ± 0.014	1.01 ± 0.011	1.01 ± 0.02	1.02 ± 0.016	0.9997 ± 0.0097	1 ± 0.0054
N#C[C@@H]1CCCN1C(=O)CNC12CC3CC(CC(O)(C3)C1)C2 [Vildagliptin (LAF-237)]	0.994 ± 0.0087	1 ± 0.011	0.9973 ± 0.0046	1.004 ± 0.01	0.998 ± 0.012	1.01
CN1CCN(S(=O)(=O)c2ccc(-c3cnc(N)c(C(=O)Nc4cccnc4)n3)cc2)CC1	1.113 ± 0.011	1.2 ± 0.015	1.1 ± 0.011	1.1 ± 0.021	0.743 ± 0.0076	0.959 ± 0.021
COc1ccc(-c2nc(N3CCOCC3)c3sc(CN(C)c4ncc(C(=O)NO)cn4)cc3n2)cn1	0.00442 ± 0.0038	0.00164 ± 0.00085	0.0384 ± 0.044	0.00149 ± 0.001	0.00371 ± 0.0034	0.000104 ± 0.00053
CS(=O)(=O)N1CCN(Cc2cc3nc(-c4cccc5[nH]ncc45)nc(N4CCOCC4)c3s2)CC1	1.02 ± 0.022	1.05 ± 0.015	1.02 ± 0.011	1.05 ± 0.015	0.998 ± 0.012	1.005 ± 0.0087
Cc1c(CN2CCN(C(=O)[C@H](C)O)CC2)sc2c(N3CCOCC3)nc(-c3cnc(N)nc3)nc12	0.631 ± 0.017	0.433 ± 0.034	0.59 ± 0.02	0.399 ± 0.076	0.757 ± 0.035	0.552 ± 0.033
C[C@H]1c2cccc(O)c2C(O)=C2C(=O)[C@]3(O)C(O)=C(C(N)=O)C(=O)[C@@H](N(C)C)[C@@H]3[C@@H](O)[C@@H]21 [Doxycycline HCl]	0.994 ± 0.007	0.986 ± 0.026	0.9957 ± 0.0031	0.99 ± 0.006	0.9947 ± 0.0025	1 ± 0.015
NCC(O)C1CCCCCCC1 (stereo unspecified) [2-Cyclooctyl-2-hydroxyethylamine hydrochloride]	0.987 ± 0.012	0.971 ± 0.016	0.998 ± 0.013	0.972 ± 0.02	0.9697 ± 0.0015	0.9663 ± 0.0085
CCC(=O)NCC[C@@H]1CCc2ccc3c(c21)CCO3 [Ramelteon]	1 ± 0.018	1.01 ± 0.011	1.006 ± 0.0069	1.01 ± 0.019	0.9943 ± 0.009	0.9933 ± 0.0061
Nc1nc(Cl)nc2c1ncn2[C@@H]1O[C@H](CO)[C@@H](O)[C@H]1O [2-Chloroadenosine]	0.998 ± 0.013	0.982 ± 0.011	0.998 ± 0.011	0.974 ± 0.052	0.9847 ± 0.0078	0.9883 ± 0.0078
Nc1nc(Cl)nc2c1ncn2[C@H]1C[C@H](O)[C@@H](CO)O1 [Cladribine]	0.0575 ± 0.013	0.0436 ± 0.0033	0.169 ± 0.0085	0.1867 ± 0.0011	0.0131 ± 0.0023	0.0121 ± 0.0031
Nc1ncn([C@H]2C[C@H](O)[C@@H](CO)O2)c(=O)n1 [5-Aza-2'-deoxycytidine]	1.087 ± 0.0058	1.12 ± 0.05	1.07 ± 0.01	1.09 ± 0.015	0.581 ± 0.051	0.296 ± 0.027
Nc1ncn([C@H]2C[C@H](O)[C@@H](CO)O2)c(=O)n1 [5-Aza-2'-deoxycytidine; Decitabine]	1.073 ± 0.0058	1.15 ± 0.026	1.07 ± 0.01	1.1 ± 0.02	0.204 ± 0.009	0.22 ± 0.021
Nc1ncn([C@H]2C[C@H](O)[C@@H](CO)O2)c(=O)n1 [Decitabine]	1.1 and 1.06		1.08 and 1.05			
Nc1nc(Cl)nc2c1ncn2[C@@H]1O[C@H](CO)[C@@H](O)[C@@H]1F [Clofarabine]	0.124 ± 0.015	0.146 ± 0.0052	0.341 ± 0.017	0.302 ± 0.017	0.0363 ± 0.0032	0.0483 ± 0.0032
Nc1ncnc2c1ncn2[C@@H]1O[C@H](CO)[C@@H](O)[C@H]1O [Adenosine]	0.9973 ± 0.0046	1.01 ± 0.01	0.995 ± 0.015	0.987 ± 0.019	1 ± 0.015	1.003 ± 0.0058
Nc1nc(Cl)nc2c1ncn2[C@@H]1O[C@H](COP(=O)(O)OP(=O)(O)OP(=O)(O)O)[C@H](O)C1O (stereo partly specified) [2-Chloroadenosine triphosphate tetrasodium]	0.992 ± 0.0076	0.818 ± 0.041	0.988 ± 0.018	0.917 ± 0.019	0.987 ± 0.0044	0.981 ± 0.0056
CN(C)CCOc1ccc(-c2nc(-c3ccncc3)c(-c3ccc4c(c3)CC/C4=N\O)[nH]2)cc1	1.103 ± 0.0058	1.16 ± 0.032	1.07 ± 0.011	1.11 ± 0.021	1.013 ± 0.0058	1 ± 0.05
O=[N+]([O-])c1ccc(CSc2ncnc3c2ncn3[C@@H]2O[C@H](CO)[C@@H](O)[C@H]2O)cc1 [S-(4-Nitrobenzyl)-6-thioinosine]	0.9813 ± 0.0047	0.968 ± 0.027	0.987 ± 0.018	0.996 ± 0.059	0.9973 ± 0.0046	0.9917 ± 0.0097
Nc1c(O)cc(O)cc1C=Cc1ccc(O)cc1 [Aminoresveratrol sulfate]	1 ± 0.015	1.01 ± 0.02	1.01 ± 0.015	1.01 ± 0.014	0.9937 ± 0.0027	1.01 ± 0.012
CC(C)C(=O)Oc1ccc(CO)cc1[C@H](CCN(C(C)C)C(C)C)c1ccccc1 [Fesoterodine Fumarate]	1.002 ± 0.0076	0.966 ± 0.019	1 ± 0.025	0.984 ± 0.04	1.001 ± 0.009	1 ± 0.016
